Assay outcomes as filed in PubChem BioAssay.
An excerpt weighted towards active compounds, which were near 3.4% of everything screened.
PP5 inh – PP5 phosphatase inhibitors, primary screen, biochemical, fluorescence; Serine/threonine-protein phosphatase 5 (Homo sapiens), P53041; purified PP5c, OMFP substrate fluorescence; inhibition, % at 6.7 µM; 320,000 tested, 0.18% active; AID 1987, 2009;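 active = inhibition above the campaign's mean inhibition across all tested compounds plus 3 SD, cut at about 9.5% in these data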;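 note: 0% = DMSO only and 100% = 100 µM cantharidin control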
Target sequence (P53041 whole entry, looked up): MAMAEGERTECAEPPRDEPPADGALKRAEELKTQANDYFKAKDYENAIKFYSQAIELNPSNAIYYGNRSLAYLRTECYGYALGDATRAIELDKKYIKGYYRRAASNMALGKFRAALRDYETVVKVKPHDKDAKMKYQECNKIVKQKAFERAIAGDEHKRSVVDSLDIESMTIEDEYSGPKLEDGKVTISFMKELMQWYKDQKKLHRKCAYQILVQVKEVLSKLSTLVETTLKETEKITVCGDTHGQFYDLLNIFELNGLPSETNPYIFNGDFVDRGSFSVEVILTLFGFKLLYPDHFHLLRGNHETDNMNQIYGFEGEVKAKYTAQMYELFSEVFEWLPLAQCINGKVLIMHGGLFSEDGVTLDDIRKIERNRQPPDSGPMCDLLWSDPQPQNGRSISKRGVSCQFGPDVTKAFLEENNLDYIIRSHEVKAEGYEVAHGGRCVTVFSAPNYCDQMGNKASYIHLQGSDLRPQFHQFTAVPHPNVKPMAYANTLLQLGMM
pPAFAH inh – pPAFAH enzyme inhibitors, primary screen, biochemical, fluorescence polarization, human | Platelet-activating factor acetylhydrolase (Homo sapiens), Q13093 | 330,000 tested, 1.5% active | inhibition, % at 3.39 µM | AID 463082, 2010 | recombinant pPAFAH, FP-rhodamine probe fluorescence polarization;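 active = inhibition above the mean inhibition across the screen plus 3 SD, cut at about 25% in these data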;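 note: inhibitors block binding of the rhodamine activity-based probe so polarization drops; 0% = enzyme with DMSO and 100% = wells lacking pPAFAH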
PAFAH1B3 FP inh – PAFAH1B3 enzyme inhibitors, primary screen, biochemical, fluorescence polarization, human. 340,000 tested, 0.28% active. recombinant PAFAH1B3, FP-rhodamine probe. inhibition, % at 3.39 µM;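 active = inhibition above the screen-wide average of all tested compounds plus 3 SD, cut at about 25% in these data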;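 note: 0% = enzyme with DMSO only and 100% = wells lacking PAFAH1B3 protein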
PAFAH1B2 inh – PAFAH1B2 enzyme inhibitors, primary screen, biochemical, fluorescence polarization, human; recombinant PAFAH1B2, FP-rhodamine activity probe; inhibition, % at 3.39 µM; 340,000 tested, 1.2% active;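 active = inhibition above the mean of all tested compounds plus 3 SD, cut at about 24% in these data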;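 note: 0% = enzyme with DMSO and 100% = wells lacking PAFAH1B2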
PAFAH2 FP inh – PAFAH2 enzyme inhibitors, primary screen, biochemical, fluorescence polarization, human | Platelet-activating factor acetylhydrolase 2, cytoplasmic (Homo sapiens), Q99487 | recombinant PAFAH2, FP-rhodamine activity probe | inhibition, % at 3.39 µM | 340,000 tested, 0.99% active | AID 492956, 2010;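 active = inhibition above the mean over all tested compounds plus 3 SD, cut at about 30% in these data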;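 note: inhibitors block probe labeling of enzyme so polarization drops; 0% = enzyme with DMSO and 100% = wells lacking PAFAH2 protein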
PP1 counter – PP1-alpha phosphatase inhibitors, primary screen, counter-screen for PP5 inhibitor project, biochemical, fluorescence, OMFP substrate, single point; Serine/threonine-protein phosphatase PP1-alpha catalytic subunit (Homo sapiens), P62136; purified PP1alpha; inhibition, % at 6.7 µM; 320,000 tested, 0.9% active;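 active = inhibition above the mean inhibition of all tested compounds plus 3 SD, computed separately for each screening campaign, cut at about 15% in these data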
PAFAH2 FP conf – PAFAH2 enzyme inhibitors, confirmation, biochemical, fluorescence polarization, human; AID 493030, 2011; recombinant PAFAH2, FP-rhodamine activity probe; 2,300 tested, 65% active; shares compounds with PAFAH2 FP inh; inhibition, % at 3.39 µM;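 active = mean inhibition over three repeats above a set limit taken from the earlier primary screen, cut at about 30% in these data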;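 note: inhibitor blocks binding of rhodamine activity probe so polarization falls; 0% = enzyme with DMSO and 100% = wells lacking PAFAH2 protein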
Active calls of the source: *.

For N#Cc1ccccc1OCC(=O)NNC(=O)CCC1CCCC1 the results were pPAFAH inh 15.9, PAFAH1B3 FP inh 0.5, PAFAH1B2 inh 6.4, PAFAH2 FP inh 40.8* and PAFAH2 FP conf 26.2.
For CC(=O)NCCc1ccc(S(=O)(=O)NCc2ccc3c(c2)OCO3)cc1 the results were PP5 inh 0.8, pPAFAH inh 6.5, PAFAH1B3 FP inh 5.2, PAFAH1B2 inh 3.7, PAFAH2 FP inh 0.8 and PP1 counter -4.3.
For CCC(=O)NS(=O)(=O)c1cccnc1Nc1ccccc1Cl the results were PP5 inh -0.1, pPAFAH inh 2.9, PAFAH1B3 FP inh -7.0, PAFAH1B2 inh 1.5, PAFAH2 FP inh -4.0 and PP1 counter -1.4.
`O=C(COC(=O)CC(c1ccccc1)c1ccccc1)Nc1cccc(F)c1` gave PP5 inh 5.4, pPAFAH inh 13.2, PAFAH1B3 FP inh 4.4, PAFAH1B2 inh 5.2, PAFAH2 FP inh 76.9*, PP1 counter 3.5 and PAFAH2 FP conf 69.0*.
Screening COc1ccccc1C/C(N)=N/OC(=O)c1ccco1 returned PP5 inh -2.9, pPAFAH inh 5.0, PAFAH1B3 FP inh 5.7, PAFAH1B2 inh -0.4, PAFAH2 FP inh 57.7*, PP1 counter -2.4 and PAFAH2 FP conf 61.9*.
`C=CCOc1ccc(/C=C/C(=O)OCC(=O)NCc2ccco2)cc1` gave PP5 inh -2.3, pPAFAH inh 5.5, PAFAH1B3 FP inh 7.9, PAFAH1B2 inh -0.3, PAFAH2 FP inh 46.1*, PP1 counter -3.0 and PAFAH2 FP conf 36.3*.
`CC(=O)c1sc2nc(-c3cccs3)ccc2c1N` gave PP5 inh 0.4, pPAFAH inh 3.8, PAFAH1B3 FP inh 7.2, PAFAH1B2 inh 8.4, PAFAH2 FP inh 5.5 and PP1 counter 7.8.
COc1ccc(S(=O)(=O)N2CCOCC2)cc1NC(=O)COC(=O)c1ccc([N+](=O)[O-])s1 was read as pPAFAH inh 11.1, PAFAH1B3 FP inh 23.7, PAFAH1B2 inh 14.6, PAFAH2 FP inh 39.5* and PAFAH2 FP conf 39.6*.
Screening O=S(=O)(NCc1ccc(Cl)cc1Cl)c1ccc(N2CCOCC2)nc1 returned PP5 inh -0.4, pPAFAH inh 4.3, PAFAH1B3 FP inh 5.2, PAFAH1B2 inh 2.9, PAFAH2 FP inh 0.9 and PP1 counter 3.8.
`O=C(COC(=O)c1cc(Br)ccc1Cl)NC1CCCC1` gave PP5 inh 1.2, pPAFAH inh 15.6, PAFAH1B3 FP inh -0.8, PAFAH1B2 inh 0.3, PAFAH2 FP inh 34.1*, PP1 counter -5.8 and PAFAH2 FP conf 30.3*.
Screening CCCCNC(=O)c1onc(CSc2ccccc2)c1C(=O)NCCCC returned PP5 inh 4.1, pPAFAH inh 5.1, PAFAH1B3 FP inh 2.6, PAFAH1B2 inh 4.9, PAFAH2 FP inh 4.6 and PP1 counter 4.9.
For COc1ccc(S(=O)(=O)N2CCOCC2)cc1NC(=O)Cc1ccccc1Cl the results were PP5 inh 0.6, pPAFAH inh 8.2, PAFAH1B3 FP inh 3.8, PAFAH1B2 inh 1.2, PAFAH2 FP inh 59.9*, PP1 counter -1.7 and PAFAH2 FP conf 55.1*.
O=C(CN(Cc1cccs1)C(=O)CNS(=O)(=O)c1ccc(Cl)cc1)NCc1ccco1 was read as PP5 inh -0.6, pPAFAH inh 5.2, PAFAH1B3 FP inh 1.3, PAFAH1B2 inh 15.6, PAFAH2 FP inh 30.5*, PP1 counter -2.1 and PAFAH2 FP conf 27.7.
`Cc1ccc(O)c(NC(=O)Cc2ccc3ccccc3c2)c1` gave PP5 inh 3.7, pPAFAH inh 3.0, PAFAH1B3 FP inh 6.7, PAFAH1B2 inh 0.7, PAFAH2 FP inh 74.2*, PP1 counter 1.2 and PAFAH2 FP conf 67.6*.
`CSC1=NCCN1C(=O)Cc1ccc(F)cc1` gave PP5 inh 0.8, pPAFAH inh 3.4, PAFAH1B3 FP inh -1.4, PAFAH1B2 inh -7.3, PAFAH2 FP inh -9.7 and PP1 counter -4.7.
COc1cccc(OC)c1C(=O)Nc1cccc(-n2cnnn2)c1 was read as PP5 inh -1.4, pPAFAH inh -4.5, PAFAH1B3 FP inh 12.9, PAFAH1B2 inh -2.9, PAFAH2 FP inh -11.3 and PP1 counter -1.9.
